MARV entry inh = blocks Marburg virus binding to or entry into cells | Marburg virus pseudotyped entry inhibition, cell reporter | Potency, µM (doses to about 37.8 µM), inactives show at the highest dose activity change, negative = inhibition, hits mostly inhibitors | 1.8% of 300,000 active; calls by dose curve; tested in HEK293 cells; note: potency is the fitted concentration of half-maximal effect
LASV entry inh = Lassa virus entry inhibition; Lassa virus pseudotype entry inhibition, cell reporter; Potency, µM (titrated, usually from 37.9 µM), inactives show top-dose activity change, negative = inhibition, actives largely listed as inhibitors; 1.2% of 300,000 active; AID 540256; calls by dose curve; tested in HEK293 cells; note: potency is the fitted concentration of half-maximal effect; nearly all actives have a fitted effect of over 50% in size
HCMV antiviral = blocks human cytomegalovirus replication. HFF cells, HCMV-luciferase reporter, 72 h; hits give low values. activity change, negative = inhibition, % at 57.5 µM. 4.5% of 410,000 active. AID 1259415; in the data active = activity change below about -60%; inconclusive = no clear call, values can overlap the other calls; inactive = above about -39%
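Luciferase read-out from HCMV-luciferase-infected HFFs (MOI 1 PFU/cell) 72 h post infection at 37C; compounds added after 16 h cell attachment; activity normalized between buffer-only basal and Salinomycin (10uM) inhibitor controls.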
HCV inh = blocks hepatitis C virus | 3.4% of 340,000 active | Potency, µM (titrated, usually from 41.8 µM), for inactives: at the highest dose activity change, negative = inhibition, actives largely listed as inhibitors | Huh7.5.1 HCVcc-Cre infection, luciferase reporter, 44 h; active = well fitted inhibition curve with a large enough effect; inconclusive = small, poorly fitted or top-dose-only effect, or another doubt; inactive = no such curve, though single readings can be large or run the other way; note: potency is the fitted concentration of half-maximal effect
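Seed cells (1,000/well) for 4 h; treat with compound and infect with HCVcc-Cre, moi about 0.5. Incubate 44 h, then detect luciferase activity.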
FMDV antiviral = antivirals against foot and mouth disease virus; FMDV antiviral cell-based qHTS; Potency, µM (highest dose often 57.9 µM), for the others: top-dose activity change, negative = inhibition, most hits filed as inhibitors; 1.2% of 410,000 active; AID 1159524; calls by dose curve; tested in HEK293T cells; note: read-out not given here; potency is the fitted concentration of half-maximal effect; nearly all actives have a fitted effect of over 45% in size
* hit, by the source's call; ? = inconclusive; · = no result shown; [ ] = dose if it differs, or a comment. The list is not random: actives were taken first. Their share in the collection is about 7.9%. % is set by controls: 0 for no effect and ±100 for the full control effect.

SMILES	MARV entry inh	LASV entry inh	HCMV antiviral	HCV inh	FMDV antiviral
Cc1cccc2c(SCC(N)=O)nc(-c3ccccc3)nc12	·	·	-32	7.1µM*	-2%
NC(=S)c1ccc[n+]([C@@H]2O[C@@H](COP(=O)([O-])OP(=O)(O)OC[C@H]3O[C@@H](n4cnc5c(N)ncnc54)[C@H](OP(=O)(O)O)[C@@H]3O)C(O)C2O)c1 (stereo partly drawn)	23%	14%	·	·	·
CN1CCN(c2ncc3nc(-c4cc(F)cc(F)c4)c(=O)n(CCC#N)c3n2)CC1	·	·	·	·	-24%
CCOc1ccc(CNC(=O)C2CCCN(c3nn4cc(-c5ccc(OC)cc5)nc4s3)C2)cc1 (stereo not drawn)	·	7%[46.1 µM]	0	·	-20%
CCOC(=O)/C(C#N)=C/c1cc(C)n(-c2ccc(C)cc2)c1C	?	?	68	8.9µM*	-8%
Cc1cccc[n+]1CC(=O)c1ccc([N+](=O)[O-])cc1	10%[46.1 µM]	3%[46.1 µM]	-87*	?	-7%
CCc1nc2ccccc2c(C(=O)OCC(=O)Nc2cccc(S(=O)(=O)NC3=NCCCCC3)c2)c1C	?	22µM*	?	8.9µM*	25µM*
CCCCn1c(N)c(N(CCOC)C(=O)CSCc2ccccc2C)c(=O)[nH]c1=O	13%	3%	-97*	2%	-7%
Cc1cc(C)cc(-n2c(N)c(C(=O)Nc3c(C)n(C)n(-c4ccccc4)c3=O)c3nc4ccccc4nc32)c1	20%	2%	19	?	-10%
Cc1ccc(NC(=O)CC2CC2)cc1-c1ccc(C(=O)NCC2CC2)cc1	·	4µM*	·	·	·
COc1ccccc1C1NC(=O)c2n[nH]c(-c3cccs3)c21 (stereo not drawn)	?	-14%[46.1 µM]	5	·	?
O=C(NC(=S)Nc1ccc(Cc2ccncc2)cc1)c1ccccc1Cl	?	1%	-36	2%	-11%
COc1ccc(-n2c(N3CCN(C)CC3)nc3sc4c(c3c2=O)CCCCC4)cc1	-11%	-21%	-20	13µM*	9%
COc1ccc(O[C@H]2C=C[C@@H](c3ccccc3)O[C@H]2COC(=O)CCC(C)=NO[C@H](C)CN2CCCc3nc(C)c(C)cc32)cc1	-24%[14.2 µM]	·	·	·	·
O=C(Nc1ccc(OC(F)(F)C(F)F)c(NC(=O)c2ccc(F)cc2)c1)c1ccc(F)cc1	?	-8%	45	?	0%
O=C(Nc1ccc(C#Cc2ccccc2)cc1)C1CC1	2.3µM*	4.6µM*	-64*	?	47%
CNC(=O)/C(C#N)=C/c1cc(C)n(-c2ccc(N3CCOCC3)cc2)c1C	2%	·	0	-4%	-5%
Cc1ccc(C(=O)CCC(=O)Nc2ccc(Cl)c(S(=O)(=O)Nc3cccc(Cl)c3)c2)cc1	-13%	?	0	14%	28%
CCc1cc(=O)oc2cc(C)c(CN3CCC[C@@H](C)C3)c(O)c12	14%	·	·	·	·
CCOc1ccc(NC(=O)C2CCN(S(=O)(=O)c3c(C)noc3/C=C/c3cccs3)CC2)cc1	20%[46.1 µM]	8%[46.1 µM]	3	·	-23%
Cc1c(C(=O)NCC(C)(C)CN(C)C)cnn1-c1nccc(-c2ccccc2F)n1	·	·	·	·	-4%
Cc1cc2nc(CSc3ccccc3)cc(=O)n2[nH]1	11%[46.1 µM]	-2%	-96*	8%	5%
O=C(Nc1cc(C(=O)N2CCN(CCO)CC2)c2c(c1)ncn2C1CCCC1)c1ccccc1	·	·	·	·	-12%
Nc1ncnc(NC2CCS(=O)(=O)C2)c1[N+](=O)[O-] (stereo not drawn)	5%[46.1 µM]	-19%[46.1 µM]	-24	-3%	-6%
O=c1c2ccccc2nc(SCc2cn3ccsc3n2)n1-c1ccc(F)cc1	?	11µM*	-77*	-6%	?
SMILES	MARV entry inh	LASV entry inh	HCMV antiviral	HCV inh	FMDV antiviral
COCCN1C(=O)c2[nH]nc(-c3ccccc3O)c2C1c1ccc(Cl)c(Cl)c1 (stereo not drawn)	-23%[46.1 µM]	?	-15	·	-11%
COc1ccc(C(=O)OCC(=O)NCc2ccc3c(c2)OCO3)cc1S(=O)(=O)N1CCOCC1	13%	18%	-17	15%	0%
CCN(CC)CCNC(=O)Cn1nc(Cc2cccnc2)c2ccccc2c1=O	·	·	5	18%	-7%
O=C(CSc1ccccc1C(=O)NCc1ccccc1)NC12CC3CC(CC(C3)C1)C2	?	10µM*	-32	-25%	?
COc1ccc(-c2cc(C(=O)Nc3c(C)nn(Cc4ccccc4Cl)c3C)no2)cc1OC	-6%	-1%	-5	8.9µM*	?
CCO[C@@H](Cc1ccc(OCCc2ccc(OS(C)(=O)=O)cc2)cc1)C(=O)O	·	·	3	·	·
COc1cc2c(cc1OC)C(c1cc3cc(OC)c(OC)cc3[nH]c1=O)N(C(=O)C1CC1)CC2 (stereo not drawn)	13µM*	26µM*	53	7%	-4%
COc1ccc(S(=O)(=O)Nc2cc(C(C)C)c(O)cc2C)cc1	-15%	15%	-39	?	31%
CN(c1ncnc(N)c1[N+](=O)[O-])C1CCCCC1	·	·	-94*	?	-14%
O=C(NCCc1c[nH]c2ccccc12)c1cccc(S(=O)(=O)Nc2ccccc2Cl)c1	-1%	-10%	-100*	9%	-19%
Cc1ccc(C)c(N2CCN(C(=S)Nc3ccc4nc(N5CCOCC5)cc(C)c4c3)CC2)c1	?	1%	-22	?	-11%
COc1cccc(C(=O)C2CCCN(C/C=C/c3ccccc3OC)C2)c1 (stereo not drawn)	?	-21%[46.1 µM]	-7	11%	-5%
CC[C@H](C)[C@@H]1NC(=O)CNC(=O)c2csc(n2)[C@H](C(C)(C)O)OC(=O)C(C)(C)[C@H](CCCC(C)(Cl)Cl)OC(=O)c2csc1n2	·	·	-79*	·	-14%
Cc1ccc(NC(=O)C2CCN(S(=O)(=O)c3c(C)noc3/C=C/c3ccco3)CC2)nc1	?	?	-94*	1%	35µM*
FC(F)(F)c1nc2ccccc2c2nc3ccccc3n12	?	-7%	9	14%	11%
Cc1cc(SCC(=O)c2cccs2)nc2ccccc12	11%	4%	52	10µM*	78%
COc1ccc(C(=O)Nc2cc(-c3ccccc3)nn2-c2ccccc2F)cc1	·	·	-8	?	4%
C[C@@](N)(C(=O)O)[C@@H]1C[C@@H]1C(=O)O	·	·	·	·	40µM*
O=C(CC1(O)C(=O)Nc2cc(Cl)cc(Cl)c21)c1ccccc1O (stereo not drawn)	?	-18%	15	25µM*	-18%
COc1ccc(CCNC(=O)c2ccc(N(C)S(=O)(=O)c3ccc(C)cc3)cc2)cc1OC	·	·	-22	10µM*	?
CN1OC[C@@H]2CN(S(=O)(=O)c3cc(Cl)cc(Cl)c3)[C@H](c3ccc(-c4ccc(C#N)cc4)cc3)C[C@@H]21	·	·	19	·	-10%
COc1ccc(NC(=O)O/N=C/c2c(C)nn(C(C)(C)C)c2C)cc1	·	·	?	-27%	?
CC1=NOC(=O)/C1=C\c1ccc(-c2ccccc2Br)o1	·	·	-10	-17%	25µM*
Fc1ccc2[nH]c3c(NCc4ccccc4)ncnc3c2c1	?	-30%	-85*	7.9µM*	?
CC(=O)[C@]12C[C@@H]3CCCN(C(=O)N[C@@H]1c1ccccc1)[C@@H]32	0%[14.2 µM]	·	·	·	·
CSc1ccc(/C=N/NC(=O)CNc2cccc3ccccc23)cc1	?	9%	2	2%	-5%
